Shown are actives, neighbours in structure and some others; about 0.99% of the full set was active somewhere.
TRPV1 potentiator – potentiators of human vanilloid receptor 1 (TRPV1). Q8NER1. TRPV1-expressing cells, Fluo-8 calcium influx, capsaicin EC20 potentiation. potentiation, % at 8.33 µM. hit rate 0.02% among 320,000. AID 540277; in the data active = potentiation above about 80%; inconclusive = between about 30% and that limit; note: 0% is about no effect
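Fluo-8 calcium influx in TRPV1-expressing cells, kinetic read (ex 480/em 520 nm). Compound added and read 3 min for agonist activity, followed by capsaicin at EC20 final and 2 min further read for enhancement.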
TRPV1 agonist – activates the human vanilloid receptor TRPV1 | Q8NER1 | TRPV1-expressing cells, Fluo-8 calcium influx, agonist mode | activation, % at 8.33 µM | hit rate 0.19% among 320,000 | AID 540275; in the data active = activation above about 80%; inconclusive = between about 30% and that limit; note: 0% is about no effect
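Fluo-8 calcium influx in TRPV1-expressing cells, kinetic read (ex 480/em 520 nm). Compound added and read 3 min for agonist activity, followed by capsaicin at EC20 final and 2 min further read for enhancement.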
TRHR agonist – activates the human TRH receptor; activation, % at 2 µM; TRHR cells, calcium flux fluo-8, FDSS agonist mode; P34981; hit rate 0.18% among 360,000; in the data active = activation above about 30%; note: 0% is about no effect
Target sequence (P34981 whole entry, looked up): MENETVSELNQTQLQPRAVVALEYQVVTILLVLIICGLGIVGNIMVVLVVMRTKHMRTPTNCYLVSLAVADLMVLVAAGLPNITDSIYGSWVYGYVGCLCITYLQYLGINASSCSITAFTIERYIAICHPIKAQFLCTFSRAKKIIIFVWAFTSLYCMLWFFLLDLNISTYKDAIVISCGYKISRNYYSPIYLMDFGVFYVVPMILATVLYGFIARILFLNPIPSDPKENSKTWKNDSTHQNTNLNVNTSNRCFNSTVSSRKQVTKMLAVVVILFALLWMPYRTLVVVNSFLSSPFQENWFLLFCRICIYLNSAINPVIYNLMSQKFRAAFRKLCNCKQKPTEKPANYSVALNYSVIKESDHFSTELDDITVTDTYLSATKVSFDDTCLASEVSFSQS
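In this calcium-flux screen, cells bearing human TRHR are dye-loaded with fluo-8, baselined for 10 cycles, then exposed to library compounds; positive kinetic calcium responses during the agonist phase mark hits, with TRH as control.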
TRPML1 inh – human mucolipin-1 channel inhibition; Q9GZU1; hit rate 0.02% among 390,000; TRPML1-inducible cells, Ca2+ dye fluorescence, FDSS; stronger effect = lower value; inhibition of EC80 agonist-evoked calcium signal; activity change, negative = inhibition, % (no concentration beside the values); in the data active = activity change below about -50%; inconclusive = between about -30% and that limit;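 note: stimulus is agonist 54-4 at its EC80 concentration; % is set by controls: 0 for no effect and ±100 for the full control effect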
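Calcium fluorescence in TRPML1-DL cells induced overnight with Tet: a 110 s read after compound pin addition, then a 110 s antagonist read after challenge with 54-4 at 4 uM final (EC80).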
TRPML1 agonist – human mucolipin-1 channel agonism | Q9GZU1 | TRPML1-expressing cells, Ca2+ dye fluorescence, FDSS | activation, % (no concentration beside the values) | hit rate 0.12% among 410,000 | AID 624414; in the data active = activation above about 50%; inconclusive = mostly about 30% to 49%; note: 0% is about no effect
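Agonist activity was taken from a 110 s kinetic Ca2+ dye read on the FDSS after pinning compounds onto TRPML1-DL cells. The cells were seeded at 1,500/well with Tet inducer, incubated about 16 h, then dye-loaded at room temperature.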
TRHR PAM – allosteric enhancers of human TRH receptor. P34981. TRHR cells, fluo-8 calcium fluorescence, EC20 TRH enhancement. enhancement, % at 2 µM. hit rate 0.66% among 360,000. AID 493056; in the data active = enhancement above about 30%; note: 0% is about no effect
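TRHR-expressing cells loaded with fluo-8 calcium dye were read kinetically (ex 480/em 530) during compound addition, then stimulated with an EC20 of TRH (10 nM final). Enhancement of the Gq-mediated intracellular calcium response was scored.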
Active calls of the source: *; ? = inconclusive; / = no result given; ! = not confirmed by another sample.

SMILES	TRPV1 potentiator	TRPV1 agonist	TRHR agonist	TRPML1 inh	TRPML1 agonist	TRHR PAM
O=C(Nc1cccc(-c2ccc3nncn3n2)c1)C(F)(F)F	-12.4	-1.1	-0.5	20.6	0.7	-1.8
CCN(CC)CCN(C)c1ccc(/C=C/c2ccnc3ccccc23)cc1	/	/	/	/	12.4	/
Cc1csc[n+]1CC(=O)c1ccccc1	/	/	/	/	-0.7	/
CN(C)c1ccc(N=Nc2ccc(/C=C/c3ccnc4ccccc34)cc2)cc1	/	/	/	/	124.1*	/
Cn1nnnc1Sc1ncnc2scc(-c3cccc(C#N)c3)c12	/	/	-0.9	/	/	-4.5
CCOC(=O)CC1=C(C(=O)OCC)C(c2cccnc2)C(C#N)=C(N)O1 (configuration not stated)	-1.9	2.8	0.0	12.2	-0.1	33.1*
CCCc1nn2c(=O)cc(COC(=O)c3cccc(NC(=O)CCc4ccccc4)c3)nc2s1	/	/	-1.1	-62.2*	2.4	-0.8
O=C(NCC1COc2ccccc2O1)c1cccs1 (configuration not stated)	-12.4	18.8	0.8	-8.9	-0.4	-4.5
O=C(CN1CCN(CC(=O)Nc2ccccc2Cl)CC1)NCC1(N2CCCCC2)CCCCC1	16.4	-0.3	0.2	-12.1	1.4	3.3
CCOC(=O)[C@H]1[C@H]2COc3ccccc3[C@@H]2N2C(=O)c3ccc(C)cc3NC(=O)[C@@]12C	-3.6	92.6*	-0.4	-6.9	-0.1	-3.7
O=C(CN(CCc1c[nH]c2ccccc12)S(=O)(=O)c1ccccc1)N1CCCCCC1	/	/	/	/	-0.4	/
Cc1ccnc2ccc3ccccc3c12	/	/	/	/	-0.5	/
CCCOc1ccc(C(=O)NNC(=S)NC(=O)c2ccco2)cc1	-8.2	19.1	23.3	1.1	17.1	-2.5
Cc1ccc(NC(=O)c2ccc(S(=O)(=O)N3CCCC3)cc2)nc1	5.2	86.4*	0.1	-0.2	-0.5	4.6
NC(=O)C1CCN(CCC(=O)Nc2ccc(Br)cc2)CC1	26.8	5.2	0.5	-3.7	0.0	34.2*
Cc1cccc(C)c1OCC(=O)N1CCC(c2nc3ccccc3o2)CC1	/	/	0.4	-16.3	2.6	1.9
O=C1CCC[C@@H]2C[C@@]3(C[C@@H]4CCN1[C@H]24)Nc1cc([N+](=O)[O-])ccc1NC3=NCc1ccccc1	/	/	/	/	1.7	/
COc1ccc(N2CCN(c3nc4ccccc4n4c(C)nnc34)CC2)cc1	/	/	-0.2	14.4	-0.3	0.4
CCN(CC)c1ccc2cc(C=O)c(=O)oc2c1	-2.8	?	116.2*	-21.6	112.9*	9.4
CCCN1CNc2c(c(=O)[nH]c(=S)n2CCc2ccc(Cl)cc2)C1	/	/	/	/	-0.4	/
CCOC(=O)CC1=C(C#N)C(c2cccnc2)C(C(=O)OCC)=C(N)O1 (configuration not stated)	2.0	-0.5	0.1	12.4	-0.7	0.6
O=S(=O)(Nc1cc(F)ccc1F)c1ccc2[nH]c3c(c2c1)CCCCC3	/	/	0.3	3.7	2.5	2.7
CCN(CC)S(=O)(=O)c1ccc(S(=O)(=O)N2CCCC2)cc1	3.9	-0.6	-0.4	-4.8	0.6	38.4*
COc1cccc(NC(=O)CSc2c(C)cnc3c2c(=O)n(C)c(=O)n3C)c1	/	/	-0.4	16.3	2.2	3.6
CN(C)c1ccc(C(=O)/C=C/c2cccnc2)cc1	27.4	-2.4	-0.7	/	/	4.0
SMILES	TRPV1 potentiator	TRPV1 agonist	TRHR agonist	TRPML1 inh	TRPML1 agonist	TRHR PAM
CC(C)(C)OC(=O)NCc1nnc(-c2cc3ccccc3[nH]2)s1	/	/	1.2	/	/	1.4
O=C(CNC(=O)c1ccc([N+](=O)[O-])cc1)OC(C(=O)Nc1cc(C(F)(F)F)ccc1Cl)c1ccccc1 (configuration not stated)	/	/	1.7	/	/	-5.1
C/C(=N\Nc1ccc2nncn2n1)c1ccc(Br)s1	-9.7	95.8*	-1.0	-10.4	2.0	-3.4
Cc1c(OCC(=O)N2CCC(C(N)=O)CC2)ccc2c1oc(=O)c1ccccc12	6.5	90.8*	0.6	/	/	-10.4
Cc1nc(N2CCCCC2)c2c(C)c(C(=O)Nc3ccccc3C(F)(F)F)sc2n1	-20.9	89.5*	0.6	4.4	1.3	-5.9
Cc1cccc(N2CCN(S(=O)(=O)c3c(C(=O)N4CCC(C)CC4)c(C)n(C)c3C)CC2)c1C	/	/	-0.3	4.8	?	-13.9
O=C(NCC1COc2ccccc2O1)c1ccc(Br)s1 (configuration not stated)	16.2	85.3*	-0.1	-8.9	2.0	-1.4
CCOC(=O)c1cc2c(N)c(C(=O)c3ccc(Br)cc3)sc2[nH]c1=O	?	-4.1	0.0	7.1	-0.3	34.7*
CCN(CC)c1ccc2cc(C(N)=O)c(=N)oc2c1	-11.3	?	24.8	-7.0	55.7*	1.4
CCCCn1cc(S(=O)(=O)c2ccc(CC)cc2)c(=O)c2cc(F)c(N3CCCC(C)C3)cc21 (configuration not stated)	/	/	-0.9	-0.5	0.5	38.8*
Cc1ccc(NC(=O)C2CCN(S(=O)(=O)c3ccc(Cl)c(C(F)(F)F)c3)CC2)nc1	-20.9	23.9	0.1	-8.0	69.0*	-10.8
O=C1CSC(=S)N1/N=C/c1cc(Br)c(O)c(Br)c1	-11.4	?	160.1*	-13.3	58.9*	31.7*
CCOC(=O)[C@H]1[C@H]2COc3ccc(Br)cc3[C@@H]2N2C(=O)c3ccc(F)cc3NC(=O)[C@@]12C	27.8	?	0.2	1.4	1.7	-2.8
Cc1cccn2c(=O)c3cc(C#N)c(=N)n(CCN4CCOCC4)c3nc12	-1.9	-1.1	0.1	9.3	0.2	32.1*
CN(C)c1ccc(/C=C/c2ccnc3c(Cl)cccc23)cc1	/	/	/	/	54.2*	/
CC(=O)NC1CCC(=O)C=C1c1ccccc1 (configuration not stated)	/	/	/	-5.0	-0.2	/
CN(C)c1ccc(/C=C/C(O)=C2/C(=O)N(C)C3(C)CC2c2ccccc2O3)cc1 (configuration not stated)	0.6	10.8	32.0*	/	/	-5.7
CCOC(=O)c1sc(NC(=O)Cn2nnc3sc4c(c3c2=O)CCCC4)nc1C	7.5	-2.4	1.0	7.0	4.7	9.5
N#Cc1ccccc1NC(=S)NC(=O)C1CCC1	-6.6	2.2	-0.4	2.4	0.0	-0.5
CCOCCCNC(=O)c1ccc(NC(=O)N2CCCCc3ccccc32)cc1	/	/	-0.4	15.0	0.3	-9.8
CCOC(=O)c1ccc(NC(=O)N2CCN(Cc3cccc(F)c3)CC2)cc1	8.5	81.5*	-0.6	-5.3	2.5	-1.3
Cc1nn(C2CCS(=O)(=O)C2)c(Cl)c1/C=C/C(=O)OCC(=O)N(C)C (configuration not stated)	-2.2	-1.3	1.2	3.2	1.6	1.0
CC1CC1C(=O)OCc1cc(=O)n2cc(Br)ccc2n1 (configuration not stated)	-35.0	4.5	0.0	0.9	-0.3	34.2*

Screening data as filed in PubChem BioAssay.
